In PubChem BioAssay (Tox21) one finds outcome data, which are given here for 40 molecules.

Molecules are shown by their SMILES. Inconclusive results are not listed. Activity calls are given as the source filed them. Calls come from the whole dose curve; as a rule, active = well fitted inhibition curve with a large enough effect in the signal ratio in the repeat runs (not every such curve was filed as active); inconclusive = weak or mixed curves, or effect the other way; inactive = no such curve, though single readings can be large or run the other way; the % refers to the signal ratio.

Sequence of Vitamin D3 receptor (Homo sapiens) (P11473 whole entry, looked up): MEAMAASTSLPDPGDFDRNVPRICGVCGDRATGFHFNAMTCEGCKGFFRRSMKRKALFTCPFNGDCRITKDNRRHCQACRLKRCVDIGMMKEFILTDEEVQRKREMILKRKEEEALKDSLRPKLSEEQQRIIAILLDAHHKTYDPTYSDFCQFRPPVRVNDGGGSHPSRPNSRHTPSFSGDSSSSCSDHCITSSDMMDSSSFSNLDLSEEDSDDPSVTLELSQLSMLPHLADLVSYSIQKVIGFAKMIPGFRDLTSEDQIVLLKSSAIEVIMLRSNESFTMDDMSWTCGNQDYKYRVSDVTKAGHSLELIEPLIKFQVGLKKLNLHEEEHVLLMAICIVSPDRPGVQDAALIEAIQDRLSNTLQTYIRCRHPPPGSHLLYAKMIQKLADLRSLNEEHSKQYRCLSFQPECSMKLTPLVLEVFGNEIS

The target of the assay is Vitamin D3 receptor (Homo sapiens) (UniProt P11473). As to the kind of experiment: qHTS assay to identify small molecule antagonists of the vitamin D receptor (VDR) signaling pathway (AID 743223). The settings on record: VDR-UAS-bla HEK293T, beta-lactamase FRET ratio, 16 h; series mostly up to 61 µM. The text has this:
U.S. Tox21 Program National Center for Advancing Translational Sciences [NCATS] NIH Chemical Genomics Center [NCGC] U.S. Environmental Protection Agency [EPA] National Institutes of Environmental Health Sciences [NIEHS] National Toxicology Program [NTP] U.S. Food and Drug Administration [FDA] Tox21 Assay Overview: The vitamin D receptor (VDR), a member of nuclear hormone receptor superfamily, plays a critical role in calcium homeostasis and bone metabolism. It is also involved in cell differentiation and growth, and thrombogenicity.
Tox21 Assay Protocol Summary: VDR-bla cells were dispensed at 2,000 cells/5 uL of assay medium per well into black wall/clear-bottom 1536-well plates using a Multidrop Combi (Thermo Fisher Scientific, Waltham, MA) dispenser. After the assay plates were incubated at a 37C and 5% CO2 for 4 h, 23 nL of compounds dissolved in DMSO, positive controls or DMSO only was transferred to the assay plate by a Pintool station (Kalypsys, San Diego, CA), followed by addition of 1 uL of 1alpha, 25-Dihydroxy Vitamin D3 (3 nM, final concentration in the wells) using a Bioraptr Flying Reagent Dispenser (FRD) workstation (Beckman Coulter, Indianapolis, IN). The plates were incubated at 37C and 5% CO2 for 16 h, and then 1 uL of LiveBLAzerTM B/G FRET substrate was added using a Bioraptr FRD. The plates were incubated at room temperature for 2 h and fluorescence intensity was measured by an Envision plate reader (PerkinElmer, Shelton, CT).
On to `c1ccc(N2CCNCC2)cc1`, for which the result was inactive.

Consider `O=C1CN2CCOC2(c2ccccc2Cl)c2cc(Cl)ccc2N1` (stereo not given), for which the result was inactive.

As to `O=c1oc2ccccc2c(O)c1C1CCCc2ccccc21` (stereo not given), the outcome was inactive.

With `C[C@@H]1CN(C2CCC(C#N)(c3ccc(F)cc3)CC2)CC[C@]1(C(=O)O)c1ccccc1` (stereo not given in full), the outcome was inactive.

Consider `COc1cc2c(cc1OC)[C@@]13CCN4CC5=CCO[C@H]6CC(=O)N2[C@H]1[C@H]6[C@H]5C[C@H]43`, for which the result was inactive.

In the case of `Nc1cc(Cl)ccc1O`, the result was inactive.

As to `CCC1(c2ccccc2)C(=O)N=C(O)NC1=O` (stereo not given), the result was inactive.

Turning to `ClC(Cl)C(Cl)Cl`, the result was inactive.

Turning to `COP(=S)(OC)Oc1c(Cl)cc(C)cc1Cl`, the result was inactive.

Take `O=C1CN=C(c2ccccc2)c2cc([N+](=O)[O-])ccc2N1`: the result was inactive.

As for `CC(CC(C#N)(c1ccccc1)c1ccccc1)N(C)C` (stereo not given), the outcome was inactive.

Take `O=C1c2ccccc2C(=O)c2ccccc21`: the result was inactive.

`O=P(O)(Oc1ccccc1)Oc1ccccc1`: the result was inactive.

Consider `CC(C(O)c1ccccc1)N(C)C/C=C/c1ccccc1` (stereo not given), for which the result was inactive.

For the molecule `O=[N+]([O-])c1ccc2c3c(cccc13)CC2`, the result was inactive.

In the case of `CN1CCN(C(=O)O[C@H]2c3nccnc3C(=O)N2c2ccc(Cl)cn2)CC1`, the result was inactive.

In the case of `CC(C)(C)NCC(O)c1cc(Cl)c(N)c(Cl)c1` (stereo not given), the outcome was inactive.

As to `Oc1c(Cl)cccc1Cl`, the outcome was inactive.

With `CCOc1nc(C(Cl)(Cl)Cl)ns1`, the result was inactive.

As to `CC1=C(C(=O)O)N2C(=O)[C@@H](N)[C@H]2SC1`, the result was inactive.

For `O=NN1CCCCC1`, the outcome was inactive.

Regarding `CCN(Cc1ccc(Cl)nc1)/C(=C/[N+](=O)[O-])NC`, the outcome was inactive.

In the case of `CNC(=O)Oc1cccc(C(C)C)c1`, the result was inactive.

Take `CCC(=O)C(CCN(C)C)(c1ccccc1)c1ccccc1`: the outcome was inactive.

As for `CCCSC(=O)Cl`, the outcome was inactive.

For the molecule `N#CCBr`, the result was inactive.

Take `COc1cc(OC)nc(NC(=O)NS(=O)(=O)c2ncccc2OCC(F)(F)F)n1`: the outcome was inactive.

In the case of `O=CNC(N1CCN(C(NC=O)C(Cl)(Cl)Cl)CC1)C(Cl)(Cl)Cl` (stereo not given), the outcome was inactive.

Regarding `N#CC(CCc1ccc(Cl)cc1)(Cn1cncn1)c1ccccc1` (stereo not given), the result was inactive.

For `COc1ccc(C(=O)N2CCCC2=O)cc1`, the result was inactive.

Turning to `COc1cccc(C(=O)NN(C(=O)c2cc(C)cc(C)c2)C(C)(C)C)c1C`, the outcome was inactive.

Consider `Nc1c(Br)cc([N+](=O)[O-])cc1[N+](=O)[O-]`, for which the outcome was inactive.

Regarding `CC(N)=S`, the outcome was inactive.

Consider `CN(N=O)C(N)=O`, for which the outcome was inactive.

For `ClCCOCOCCCl`, the result was inactive.

Take `CCc1cc2c(s1)-n1c(C)nnc1CN=C2c1ccccc1Cl`: the result was inactive.

Turning to `CCS(=O)(=O)C(C)(C)S(=O)(=O)CC`, the result was inactive.

Turning to `CCCCP(CCCC)CCCC`, the outcome was inactive.

With `CN1CCC(N(Cc2ccccc2)c2ccccc2)CC1`, the outcome was inactive.

In the case of `CCC(Cl)[N+](=O)[O-]` (stereo not given), the outcome was inactive.
